High-throughput results: PubChem BioAssay, National Center for Advancing Translational Sciences (NCATS)
The list is not random: actives were taken first. Their share in the collection is about 10%.
SW480 rerep: inducers of DNA re-replication in SW480 colon cancer cells; SW480 DNA re-replication, Hoechst DNA content imaging, 48 h; Potency, µM (top dose mostly 46.1 µM), for inactives: top-dose re-replication activation, usual class: activators; 340,000 tested, 1.8% active; note: % of control where 0% means no effect; nearly all actives have a fitted effect of over 55% in size
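Readout is total intensity of Hoechst-stained nuclei, excited at 405 nm and collected at 500-530 nm. Compound treatment lasted 48 hr at 37 C in 5% CO2 before staining.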
KB-3-1 tox: KB-3-1 parental cell cytotoxicity | KB-3-1 viability, CellTiter-Glo ATP luminescence, 72 h | 400,000 tested, 1.4% active | Potency, µM (titrated, usually from 46.1 µM), most hits filed as cytotoxic; note: % is set by controls: 0 for no effect and ±100 for the full control effect; nearly all actives have a fitted effect of over 60% in size
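Here the drug-naive KB-3-1 line serves as comparator for MDR sub-line selectivity; cells received compound titrations, 72 h at 37 °C, then CellTiter-Glo readout.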
MCF10A rereplic: inducers of DNA re-replication in MCF 10A breast cells; MCF 10A DNA re-replication, Hoechst nuclear intensity, 48 h; Potency, µM (top dose mostly 46.1 µM), for inactives: at the top dose activity, positive = re-replication, actives largely listed as activators; 350,000 tested, 2.9% active; note: % of control where 0% means no effect; nearly all actives have a fitted effect of over 50% in size
RORg inh: ROR gamma (mouse) transcription inhibition | Drosophila S2 Gal4-RORgamma UAS-luciferase reporter, 20 h | Potency, µM (series often up to 53.6 µM), for the others: top-dose activity change, negative = inhibition, hits mostly inhibitors | 310,000 tested, 5.4% active; note: % is set by controls: 0 for no effect and ±100 for the full control effect; nearly all actives have a fitted effect of over 60% in size
Target sequence (P51450 whole entry, looked up, the tested form may be a part): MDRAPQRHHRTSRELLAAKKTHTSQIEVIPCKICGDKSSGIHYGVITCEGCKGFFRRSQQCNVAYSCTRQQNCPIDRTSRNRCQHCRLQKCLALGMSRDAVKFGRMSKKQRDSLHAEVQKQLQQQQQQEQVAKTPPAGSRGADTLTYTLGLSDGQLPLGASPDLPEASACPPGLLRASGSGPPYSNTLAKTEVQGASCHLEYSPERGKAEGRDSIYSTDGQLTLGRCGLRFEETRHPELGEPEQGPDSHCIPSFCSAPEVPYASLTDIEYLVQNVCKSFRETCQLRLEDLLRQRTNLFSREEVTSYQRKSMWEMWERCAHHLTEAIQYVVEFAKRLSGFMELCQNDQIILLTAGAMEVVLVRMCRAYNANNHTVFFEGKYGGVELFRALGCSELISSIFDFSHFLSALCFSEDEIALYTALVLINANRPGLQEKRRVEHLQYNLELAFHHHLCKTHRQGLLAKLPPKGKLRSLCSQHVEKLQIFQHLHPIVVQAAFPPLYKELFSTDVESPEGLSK
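A Gal4/UAS one-hybrid system in insect cells: metallothionein-promoter Gal4–ROR gamma fusion plus Photinus luciferase reporter. Copper sulfate 700 uM final, 20 hr ambient incubation, luminescent detection after 10 min with reagent.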
VP16 counter: counter-screen for ROR gamma inhibitors: Gal4-VP16 reporter; Drosophila S2 Gal4-VP16 UAS-luciferase, luminescence, 20 h; 310,000 tested, 3.5% active; Potency, µM (top dose mostly 53.6 µM), for the others: at the top dose activity, negative = inhibition, usual class: inhibitors;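 note: Gal4-VP16 expression switched on by copper sulfate through the metallothionein promoter; % is set by controls: 0 for no effect and ±100 for the full control effect; nearly all actives have a fitted effect of over 50% in size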
KB-V1 MDR tox: kills drug-selected multidrug resistant KB-V1 cells; AID 1347076; Potency, µM (titrated, usually from 46.1 µM), usual class: cytotoxic; 400,000 tested, 3.4% active; KB-V1 MDR cells viability, CellTiter-Glo, 72 h; note: % is set by controls: 0 for no effect and ±100 for the full control effect; nearly all actives have a fitted effect of over 60% in size
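qHTS viability screen in drug-selected KB-V1 MDR cells: 72 h compound treatment at 37 degrees C, ATP luminescence end point.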
* hit, by the source's call; i = inactive; ? = inconclusive; · = no result given; [ ] = remark or other dose. Calls come from the whole dose curve; as a rule, active = well fitted curve in the direction sought with a large enough effect; inconclusive = small, poorly fitted or top-dose-only effect, or another doubt; inactive = no such curve, though single readings can be large; an effect the other way counts as inactive or inconclusive. Potency is the fitted concentration of half-maximal effect.

SMILES	SW480 rerep	KB-3-1 tox	MCF10A rereplic	RORg inh	VP16 counter	KB-V1 MDR tox
CC1(C(=O)NS(=O)(=O)C2CC2)CCCN(C(=O)c2cccs2)C1 (stereo not given)	·	i	·	·	·	i
O=C(N/N=C/C=C/c1ccccc1)c1ccncc1	-5%	i	-5%	2.8µM*	7.1µM*	i
COc1cccc(N2CCN(C(=S)Nc3ccc(C)cc3C)CC2)c1	3%	i	12%	5.6µM*	-17%	i
Cc1cc(C(=O)N/N=C/c2c(C)[nH]n(-c3ccccc3)c2=O)n[nH]1	-3%	i	-1%	10µM*	?	i
Cc1cccc(C)c1N=C1NN=C(c2ccccc2F)CS1	·	?	6%	7.9µM*	10µM*	18µM*
Cc1cc(-c2ccc3c(c2)COc2c4ccccc4nn2-3)on1	?	i	-2%	·	·	i
O=S(=O)(c1ccc2c(c1)C(=NO)c1cc(S(=O)(=O)N3CCCCC3)ccc1-2)N1CCCCC1	12µM*	1.2µM*	2.1µM*	3.5µM*	3.2µM*	5.2µM*
Cc1ccc(/C=N/N(C)S(=O)(=O)c2ccc(C)cc2)cc1	-4%	?	23%	16%	18µM*	i
COc1ccccc1CNc1ccc(-c2nc(C(C)C)no2)cc1[N+](=O)[O-]	·	i	·	·	·	i
C=CCNCCCCOc1ccc(OCc2ccccc2)cc1	21µM*	i	?	-30%	3%	i
C[C@H](CO)N1C[C@H](C)[C@@H](CN(C)Cc2ccc(C(=O)O)cc2)OCc2cnnn2CCCC1=O	·	i	·	·	·	i
O=C(O)CCSc1nnc(-c2ccc3c(c2)OCO3)o1	-2%	i	-1%	2.8µM*	4µM*	i
COc1cc2cc(-c3ccc(OC)c(OC)c3C)nc(N)c2cc1OC	1.6µM*	?	1.6µM*	·	·	6.5µM*
S=C(Nc1cccc(Cl)c1)Nc1ccccc1Oc1ccccc1	15%	i	?	10µM*	?	?
C=CCc1ccccc1OCc1nc2ccccc2n1CC	·	i	·	·	·	i
CC(C)OCCCNC(=O)CN1C(=O)COc2ccc(S(=O)(=O)N3CCOCC3)cc21	·	i	·	·	·	i
COC(=O)N/N=C/c1cc(Cl)c(OCc2ccc(F)cc2)c(OC)c1	?	i	11%	-5%	-20%	i
CC1CN(C(=S)Nc2ccccc2)N(c2ccccc2)C1 (stereo not given)	12%	i	0%	11µM*	-12%	i
CCOc1ccc(NC(=O)CCN2C(=S)NC(C)(C)CC2C)cc1 (stereo not given)	-2%	i	0%	?	?	?
CC(NC(=O)Cc1ccc(F)cc1)c1ccc(F)cc1 (stereo not given)	-3%	i	8%	?	-3%	i
COc1cccc(OCc2nc3ccccc3n2CCOc2ccc(C)cc2)c1	·	i	·	·	·	i
CCn1nnc(NC(=O)COc2cc(C)ccc2C(C)C)n1	-4%	i	4%	30%	-11%	15µM*
C=CCOC(=O)N[C@H](/C(C(=O)OC)=C(\C)NCc1ccccc1)c1ccc(C)cc1	·	·	·	-17%	2%	·
CCCC1(CCC)NC(=O)N(CC(=O)N2CCc3ccccc32)C1=O	0%	i	-1%	·	·	16µM*
CCCCOc1ccc(C(=O)NCC(=O)NCCOc2ccccc2OC)cc1	0.92µM*	i	9%	·	·	i
SMILES	SW480 rerep	KB-3-1 tox	MCF10A rereplic	RORg inh	VP16 counter	KB-V1 MDR tox
CSc1ccc(-c2nc(CSCC(=O)NC3CC3)c(C)o2)cc1	11%	i	1%	8.9µM*	?	i
COc1ccc(-c2cn[nH]c2-c2ccc(OCC(=O)NN)cc2O)cc1OC	-2%	i	-2%	?	7%	i
OC(c1ccc(F)cc1)c1nc(-c2cnc3ccccc3c2)cs1 (stereo not given)	·	i	·	·	·	i
CCOc1ccc(C(=O)Nc2nnc(S(=O)(=O)Nc3ccccc3)s2)cc1	·	i	·	·	·	i
Cc1cc(C)cc(NC(=O)Nc2ccc(NC(=O)c3ccccc3O)cc2)c1	21µM*	i	18µM*	5%	-10%	i
CC=CC1=C(C(=O)O)N2C(=O)[C@H](NC(=O)[C@H](N)c3ccc(O)cc3)[C@@H]2SC1	1%	·	1%	15%	5%	·
Cc1c(Cl)cccc1NC(=O)CSc1nc2ncccc2o1	·	i	·	·	·	i
CCc1nnc(NC(=O)/C=C/c2cccs2)s1	-8%	i	-5%	?	?	i
Cc1c(CCC(=O)N2CCC[C@H]2C(=O)O)c(=O)oc2cc3oc4c(c3cc12)CCCC4	-30%	i	-79%	1.3µM*	?	i
CCOC(=O)C1(C(=O)OCC)C(C)CC(=O)N1c1ccccc1OC (stereo not given)	·	i	·	·	·	i
CCCCOc1ccc(Cn2c(=O)sc3ccccc32)cc1	·	i	·	·	·	i
Cc1nc2c(C#N)c(C)[nH]n2c(=O)c1Cc1ccccc1	2%	i	3%	-42%	2%	i
CC(C)n1c2ccccc2c2nc3ccccc3nc21	?	i	23µM*	?	2%	i
COc1cc(-c2n[nH]c(=S)n2-c2cc(C(F)(F)F)ccc2Cl)cc(OC)c1OC	-95%	i	-50%	?	?	13µM*
Cc1ccc(C)c(Nc2ncnc3onc(C)c23)c1	·	i	·	·	·	i
COc1ccc(C)cc1NC(=O)c1cc2c(=O)n(Cc3cccnc3)ccc2nc1C	·	i	·	·	·	i
CC1(C(=O)NNC(=S)NCc2ccco2)CC1(Cl)Cl (stereo not given)	-10%	?	-19%	8.9µM*	-2%	i
CCc1ccc(Cn2nnc(C(=O)Nc3ccc(C)cc3)c2N)cc1	·	i	·	·	·	i
O=C1NC2(CCCCC2)N=C1c1ccc(Br)cc1	-3%	i	2%	13µM*	?	i
